Bioassay records deposited in PubChem BioAssay by several laboratories.
Only some compounds are listed: those with a hit (about 5.7% of all), similar ones and a draw of the others.
Hsp90 inh: displaces geldanamycin probe from tumor Hsp90 | P07900 | NCI-N417 lysate Hsp90, Cy3B-geldanamycin FP displacement | inhibition, % at 30 µM | actives 0.35% (n = 64,000);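 active means inhibition above 50%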;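 further: 0% = tracer plus lysate wells and 100% = tracer alone without lysate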
MKP-1 inh: blocks human MKP-1 phosphatase activity; recombinant MKP-1, OMFP hydrolysis fluorescence; inhibition, %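 (compounds tested at a single concentration somewhere between 10 and 100 µM)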; actives 0.15% (n = 65,000);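 active means inhibition above about 50%, limit read from the data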;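 further: 0% = DMSO max control wells and 100% = wells with enzyme stopped by NaOH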
Cdc25B block: human M-phase inducer phosphatase 2 inhibition; actives 0.1% (n = 65,000); recombinant Cdc25B, OMFP fluorescence Ex485/Em525; AID 368; inhibition, %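 (compounds tested at 10 µM final in the well)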; in the data active means inhibition above about 50%
Target sequence (P30305 whole entry, looked up): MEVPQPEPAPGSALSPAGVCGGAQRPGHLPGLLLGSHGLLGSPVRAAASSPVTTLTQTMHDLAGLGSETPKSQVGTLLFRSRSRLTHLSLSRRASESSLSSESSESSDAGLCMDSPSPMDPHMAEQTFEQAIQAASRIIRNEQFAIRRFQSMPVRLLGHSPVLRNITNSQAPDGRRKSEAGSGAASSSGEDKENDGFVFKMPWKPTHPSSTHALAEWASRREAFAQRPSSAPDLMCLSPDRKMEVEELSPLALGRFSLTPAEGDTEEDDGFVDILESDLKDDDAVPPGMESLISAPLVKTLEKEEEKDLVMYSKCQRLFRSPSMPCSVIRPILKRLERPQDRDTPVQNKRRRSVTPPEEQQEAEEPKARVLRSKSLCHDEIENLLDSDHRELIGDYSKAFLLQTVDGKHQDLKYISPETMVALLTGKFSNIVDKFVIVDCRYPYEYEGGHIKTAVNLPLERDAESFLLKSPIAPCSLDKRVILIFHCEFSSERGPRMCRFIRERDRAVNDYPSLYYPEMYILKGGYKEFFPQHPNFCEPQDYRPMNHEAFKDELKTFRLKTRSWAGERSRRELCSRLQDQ
NADH enzymes: blocks coupling enzymes of NAD/NADH assays. AID 774. IC50, µM (series often up to 10 µM), without a hit: top-dose inhibition. actives 0.02% (n = 65,000). coupled PK/LDH NADH assays, four targets;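 active means single-dose screening hits from any of four coupled enzyme assays that gave an IC50 when retested across doses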;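 further: the DPM-DC format reads NADH fluorescence rather than 340 nm absorbance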
Abs 340nm: compound absorbs light at 340 nm; compound absorbance at 340 nm, fold over control; fold change at 10 µM; 65,000 tested, under 10 active;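 active means at 10 µM dose, initial 340 nm absorbance at least 2 fold that of control wells; inactive means change under 2 fold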;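 further: initial absorbance extrapolated from kinetic A340 decline of NADH oxidation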
Autofluor 339: intrinsic fluorescence of library compounds, ex339/em460 – biochemical, MLSMR library, data from DPM-DC assay, artefact control, profiling panel | compound autofluorescence, ex339/em460 nm, NADH buffer; active compounds read high; 1 = no-compound wells, NADH background | fluorescence fold increase at 10 µM | actives 5.5% (n = 65,000) | AID 709;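 active means at 10 µM, mean starting fluorescence two-fold or more over control wells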;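 further: signal is the first read of a kinetic run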
Redox 05 DTT: counter-screen for Cdc25B probes: redox cycling H2O2 in 0.5 mM DTT | shares compounds with Cdc25B block | cell-free redox cycling H2O2 generation | EC50, µM | actives 50% (n = 30) | AID 682; in the data active means EC50 below about 30 µM
Redox 1 DTT: redox cycling H2O2 generation, Cdc25B counter-screen; EC50, µM; 30 tested, under 10 active; shares compounds with Cdc25B block; cell-free redox cycling H2O2 generation, 1 mM DTT; in the data active means EC50 below about 50 µM
Redox H2O2: redox cycling H2O2 generation, MKP probe counter-screen; shares compounds with MKP-1 inh; DTT, phenol red/HRP; EC50, µM; 60 tested, under 10 active; call rule not given here
An asterisk follows results filed as active; . = no result given.

SMILES	Hsp90 inh	MKP-1 inh	Cdc25B block	NADH enzymes	Abs 340nm	Autofluor 339	others
O=c1c2ccccc2[se]n1-c1ccccc1	1	-7	14	56µM*	1.1	1.1
NCC(CP(=O)(O)O)c1ccc(Cl)cc1 (stereo not drawn)	0	.	.	.	.	.
CC(=O)c1c(C)n(CC2CCCO2)c2ccc(O)cc12 (stereo not drawn)	-5	29	4	6%	1.1	1.1
Cc1nc(-c2ccc(-c3ccc(C(=O)N4CCc5cc6c(cc54)C4(CCN(C)CC4)CO6)cc3)c(C)c2)no1	-7	.	.	.	.	.
C[C@]12CC[C@@H](O)CC1CC[C@@H]1[C@@H]2CC[C@]2(C)C(=O)CC[C@@H]12 (stereo partly drawn)	-1	.	.	.	.	.
CC1Cc2cc3c(cc2C(c2ccc(N)cc2)=NN1)OCO3 (stereo not drawn)	4	.	.	.	.	.
CN(N=O)c1cc(O)ccc1O	99*	.	.	.	.	.
Nc1c(C(=O)NC2CCCC2)c2nc3ccccc3nc2n1CC1CCCO1 (stereo not drawn)	-5	43	3	11%	1	3.7*
Nc1c(C(=O)OCC2CCCO2)c2nc3ccccc3nc2n1Cc1cccs1 (stereo not drawn)	-9	34	8	8%	1.1	2.1*
CCCCNC(=O)c1c(N)n(CCCOC)c2nc3ccccc3nc12	-3	37	-3	1%	1	2.4*	Redox H2O2=>50
CC(C)OCCCNC(=O)c1c(N)n(Cc2cccs2)c2nc3ccccc3nc12	-3	31	6	1%	1	3*
CCn1nc(-c2ccccc2)nc2c(=O)n(C)c(=O)nc1-2	89*	98*	101*	33µM*	0.8	0.67	Redox 05 DTT=0.73*;Redox 1 DTT=1.6*;Redox H2O2=14*
